Reference: PubChem BioAssay (NCATS)
Records with an inconclusive call do not appear. A call without a number means that no potency is given here. Activity calls are given as the source filed them. Calls come from the whole dose curve; as a rule, active = well fitted inhibition curve with a large enough effect; inconclusive = small, poorly fitted or top-dose-only effect; inactive = flat fitted curve, though single readings scatter.

Each molecule was assayed against Calcium and integrin-binding protein 1 (Homo sapiens) (UniProt Q99828) (assay: Primary qHTS for Identification of Calcium Integrin Binding Protein 1 (CIB1) Competitor (AID 1508620;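 note: GST tagged CIB1 binding a fluorescein labelled alphaIIb integrin peptide tracer; top concentration of the series differs between compounds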)). Conditions: CIB1-GST / FITC-alphaIIb peptide fluorescence polarization; series mostly up to 57.7 µM.
Chain of Calcium and integrin-binding protein 1 (Homo sapiens) (Q99828 whole entry, looked up): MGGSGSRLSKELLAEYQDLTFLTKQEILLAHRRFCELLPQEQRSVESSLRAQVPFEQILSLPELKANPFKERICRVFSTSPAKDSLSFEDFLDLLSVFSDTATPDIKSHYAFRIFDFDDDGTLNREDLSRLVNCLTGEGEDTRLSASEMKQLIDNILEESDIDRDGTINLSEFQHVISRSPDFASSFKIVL
Outline: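 Fluorescence polarization competition: CIB1-GST (1 uM final) preincubated with compound 15 min at room temperature, then FITC-labeled alphaIIb peptide (100 nM final) added for another 15 min. Polarization read at Ex 480/Em 540.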

Compound | Potency
CCOC1OC(=O)C[C@H]1NC(=O)[C@@H]1CCCN1C(=O)[C@@H](NC(=O)c1ccc(N)c(Cl)c1)C(C)(C)C (some centres undefined) | inactive
CO[C@@H](C(=O)N1Cc2[nH]nc(NC(=O)c3ccc(N4CCN(C)CC4)cc3)c2C1)c1ccccc1 | inactive
COc1ccc(-c2oc3c(CC=C(C)C)c(OC4O[C@H](CO)[C@@H](O)[C@H](O)[C@@H]4O)cc(O)c3c(=O)c2OC2O[C@@H](C)[C@H](O)[C@@H](O)[C@@H]2O)cc1 (some centres undefined) | inactive
CCC(=O)O[C@]1(C(=O)CO)CC[C@H]2[C@@H]3CCC4=CC(=O)CC[C@]4(C)[C@@H]3CC[C@@]21C | inactive
CC(C)n1cnc2c(NCCCCCCNC(=O)OC(C)(C)C)nc(NCCO)nc21 | inactive
CC=C(C)C(=O)O[C@H]1C(C)=C[C@]23C(=O)[C@@H](C=C(CO)[C@@H](O)[C@]12O)[C@H]1[C@@H](C[C@H]3C)C1(C)C | inactive
C[C@]12CC[C@@H]3c4ccc(O)cc4CC[C@H]3[C@H]1C[C@@H](O)[C@H]2O | inactive
CC=CC(=O)N(CC)c1ccccc1C | inactive
C[C@H]1[C@H](NC(=O)C(=NOC(C)(C)C(=O)O)c2csc(N)n2)C(=O)N1S(=O)(=O)O | inactive
CC(C)=CC[C@@H](O)C1=CC(=O)c2c(O)ccc(O)c2C1=O | inactive
COc1ccc2c3c1OC1C[C@@H](O)C=C[C@@]31CCN(C)C2 (some centres undefined) | inactive
CO[C@H]1C=CC=C(C)C(=O)NC2=CC(=O)C(NCCN(C)C)=C(C[C@@H](C)C[C@H](OC)[C@@H](O)[C@@H](C)C=C(C)[C@@H]1OC(N)=O)C2=O | inactive
O=c1c(-c2ccc(O)cc2)coc2cc(O[C@@H]3O[C@H](CO)[C@H](O)[C@H](O)[C@H]3O)ccc12 | inactive
NC(=O)NN=Cc1ccc([N+](=O)[O-])o1 | inactive
Clc1cc(Cl)cc(CNc2ncncc2-c2ccc3c(c2)OCO3)c1 | inactive
O=C1NC(=O)C(=Cc2cccc(C(F)(F)F)c2)S1 | inactive
COc1cc(O)c2c(c1)C(=O)c1cc(C)cc(O)c1C2=O | inactive

Compound | Potency
NC1CCC(Nc2nc(Nc3ccc(C(=O)N4CCCCC4)cc3)c3ncn(-c4cccc(F)c4)c3n2)CC1 (centres undefined) | inactive
CC(=O)N(C)C1(c2ccccc2)CCN(CCC[C@]2(c3ccc(Cl)c(Cl)c3)CCCN(C(=O)c3ccccc3)C2)CC1 | inactive
CC(=NNC(=S)N1CCC1)c1ccccn1 | inactive
CCOC(=O)O[C@]1(C(=O)OCCl)CC[C@@H]2[C@H]3CCC4=CC(=O)C=C[C@]4(C)[C@@H]3[C@@H](O)C[C@@]21C | inactive
COCCCCC(=NOCCN)c1ccc(C(F)(F)F)cc1 | inactive
C[N+]1(C)[C@@H]2CC(OC(=O)[C@H](CO)c3ccccc3)C[C@H]1[C@H]1O[C@@H]12 (some centres undefined) | inactive
N#CC(=C(N)Sc1ccccc1N)C(C#N)=C(N)Sc1ccccc1N | inactive
CO[C@H]1C(=O)[C@]2(C)[C@@H](OC)C[C@H]3OC[C@@]3(OC(C)=O)[C@H]2[C@H](OC(=O)c2ccccc2)[C@]2(O)C[C@H](OC(=O)[C@H](O)[C@@H](NC(=O)OC(C)(C)C)c3ccccc3)C(C)=C1C2(C)C | inactive
CC1(C)S[C@H]2[C@H](NC(=O)[C@@H](N)c3ccc(O)cc3)C(=O)N2[C@@H]1C(=O)O | inactive
Cc1[nH]c(C=C2C(=O)Nc3ccc(S(=O)(=O)Cc4c(Cl)cccc4Cl)cc32)c(C)c1C(=O)N1CCC[C@H]1CN1CCCC1 | inactive
CC(C)C(=O)Oc1ccc(CO)cc1[C@H](CCN(C(C)C)C(C)C)c1ccccc1 | inactive
CC1(C)O[C@H]2C[C@@H]3[C@H]4CCC5=CC(=O)C=C[C@]5(C)[C@@]4(F)[C@@H](O)C[C@]3(C)[C@]2(C(=O)CO)O1 | inactive
CC[C@@]1(O)C[C@H](O[C@H]2C[C@H](N(C)C)[C@H](O[C@H]3C[C@H](O)[C@H](O[C@H]4CCC(=O)[C@H](C)O4)[C@H](C)O3)[C@H](C)O2)c2c(cc3c(c2O)C(=O)c2c(O)cccc2C3=O)[C@@H]1C(=O)OC | inactive
NC1=N[C@@]2(c3cc(NC(=O)c4ccc(F)cn4)ccc3F)COC[C@@H]2CS1 | inactive
O=C(OCC#CCSc1nnc(-c2cccc3ccccc23)o1)c1cc2ccccc2s1 | inactive
CC=CCC=CCCC(=O)[C@H]1O[C@@H]1C(N)=O | inactive
Cc1ccccc1C(C(=O)NC1CCCCC1)N(C(=O)Cn1ccnc1C)c1cccc(F)c1 (centres undefined) | inactive
